Results filed as inconclusive are left out. Entries that show only a call come without a potency. Calls of active or inactive are those of the source. Calls come from the whole dose curve; as a rule, active = well fitted activation curve with a large enough effect; inconclusive = small, poorly fitted or top-dose-only effect; inactive = no such curve, though single readings can be large or run the other way.
Assay: qHTS assay for re-activators of p53 using a Luc reporter: Hit Validation with no p53 Expressed
Details: p53-null cells, luciferase reporter counter-screen; series mostly up to 46.1 µM
Method in brief: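 Counter-screen of primary hits in a cell line not transfected with p53, in Opti-MEM with 10% FBS; compounds at several concentrations (10 mM stock, 1:5; top 46.1 µM in well), 24 h at 37 deg C, 5% CO2. Luminescence read after 10 min with Amplite reagent.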
Potency is the fitted concentration of half-maximal effect.

Structure (SMILES) | Potency
Cc1cccc2nc(CSC(=N)N)c(Br)n12 | inactive
Cc1cccnc1NC(=O)/C=C/c1ccc2c(c1)OCO2 | inactive
O=C(Cn1cc2c(n1)CCCCC2)NC1CCCCCC1 | inactive
Cc1ccc(C)c(OCC(O)CN2C(C)CCCC2C)c1 (centres undefined) | inactive
O=C(NCC1CCCO1)c1ccc(NC(=O)c2cccc([N+](=O)[O-])c2)cc1 (centres undefined) | inactive
N#Cc1cnc(Oc2ccc(Cl)cc2)nc1N | inactive
COc1ccc(C(=O)O/N=C(\N)c2ccccc2)c(OC)c1 | 1.16 µM (active)
CCOP(=O)(OCC)C(NC(=O)Nc1ccccc1)C(N)=O (centres undefined) | inactive
COc1ccc(CNC(=O)NC2CCCCC2)cc1 | inactive
CC(C)C(=O)NC(c1cccs1)c1cc([N+](=O)[O-])c2cccnc2c1O (centres undefined) | inactive
O=C(CNc1ccccc1)N/N=C/c1c[nH]c2ccccc12 | inactive
Cc1ccc(NC(CC(=O)c2ccccc2)c2ccc(F)cc2)cc1 (centres undefined) | inactive
COc1ccc2oc(C(=O)OCC(=O)NCCN3C(=O)CSC3=O)c(C)c2c1 | inactive
O=C(/C(=C\c1ccccc1)c1nc2ccccc2[nH]1)c1ccc(Cl)cc1 | inactive
Cc1cc(-n2c(C)cc(C(=O)COc3cc(F)ccc3[N+](=O)[O-])c2C)no1 | inactive
Cc1cccc(C)c1NC(=O)CC(NCc1ccco1)C(=O)O (centres undefined) | inactive
O=C(CCN1C(=O)/C(=C/c2ccccc2Cl)SC1=S)N1CCOCC1 | inactive
c1ccc(-c2ccc(-c3ccccn3)nn2)nc1 | inactive
Cc1ccc(NC2=C(Cl)C(=O)c3ccccc3C2=O)cc1 | inactive
